{"source": "PubChem BioAssay (NCATS)", "key": {"[1]": {"molecular_target": "Cytochrome P450 2C9 (Homo sapiens) (UniProt P11712)", "sequence (P11712 whole entry, looked up)": "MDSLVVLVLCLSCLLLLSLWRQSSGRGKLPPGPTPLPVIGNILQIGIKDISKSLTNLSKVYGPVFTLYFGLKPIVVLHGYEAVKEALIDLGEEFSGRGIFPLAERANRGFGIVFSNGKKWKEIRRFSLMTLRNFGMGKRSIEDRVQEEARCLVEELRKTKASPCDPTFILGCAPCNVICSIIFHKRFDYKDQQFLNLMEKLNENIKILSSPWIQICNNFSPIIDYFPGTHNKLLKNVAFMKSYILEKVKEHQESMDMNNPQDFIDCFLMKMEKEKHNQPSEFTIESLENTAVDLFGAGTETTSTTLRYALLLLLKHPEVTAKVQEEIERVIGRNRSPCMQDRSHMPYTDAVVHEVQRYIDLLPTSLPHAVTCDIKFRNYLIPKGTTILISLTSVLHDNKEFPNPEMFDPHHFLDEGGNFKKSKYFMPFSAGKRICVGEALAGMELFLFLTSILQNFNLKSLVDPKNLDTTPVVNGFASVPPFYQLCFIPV", "experiment": "qHTS Assay for Inhibitors and Substrates of Cytochrome P450 2C9 (AID 883); also: nearly all actives have a fitted effect of over 60% in size", "how_it_was_run": "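10nM CYP2C9 + 100uM Luciferin-H (=KM), 25mM KPO4; cpd 10 min 37C; NADPH regen, 60 min 37C; stop/detect with P450 Glo-Buffer 20 min; luminescence. Norm. to 57uM sulphaphenazole as full inhibition.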"}, "[2]": {"experiment": "qHTS Assay for Identification of Small Molecule Antagonists for NFkB Signaling Pathway (AID 895; active = well fitted inhibition curve with a large enough effect in the signal ratio, with a control signal flat, not every such curve was filed as active; the % refers to the signal ratio)", "how_it_was_run": "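ME-180 NFkB-bla cells (beta-lactamase under NFkB response element), plated overnight, treated with compound then 10 pM TNF alpha (about EC50) for 5 hrs at 37 C. LiveBLAzer FRET read at 460/530 nm emission, 405 nm excitation.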"}}, "note": "Results filed as inconclusive are left out. Where a call stands in place of a potency, no number is given. Activity calls are given as the source filed them. Unless noted, calls follow the shape of the dose curve; as a rule, active = well fitted inhibition curve with a large enough effect; inconclusive = small, poorly fitted or top-dose-only effect; inactive = no such curve, though single readings can be large or run the other way. Potency is read from the fitted curve at half-maximal effect."}
{"smiles": "C=C(CC)C(=O)c1ccc(OCC(=O)O)c(Cl)c1Cl", "values": [{"measurement": "Potency", "setting": "[1]", "value": "0.631 µM (active)"}]}
{"smiles": "Oc1ccc(O)cc1", "values": [{"measurement": "Potency", "setting": "[1]", "value": "inactive"}, {"measurement": "Potency", "setting": "[2]", "value": "10 µM (active)"}]}
{"smiles": "N[C@@H](Cc1cnc[nH]1)C(=O)O", "values": [{"measurement": "Potency", "setting": "[2]", "value": "inactive"}]}
